Laboratory results as given in PubChem BioAssay (EPA / NIEHS).
Records with an inconclusive call do not appear. The source made the active and inactive calls. How the source made its calls, unless noted: active means hit-call score of the fitted dose curve at least 0.9, where 1 is the maximum; inactive means score below 0.9.

Each compound was assayed against Nuclear receptor subfamily 1 group I member 3 (Homo sapiens) (UniProt Q14994) (assay: ATG_CAR_TRANS: Attagene TRANS-FACTORIAL HepG2 Assay for human Constitutive Androstane Receptor (CAR) (AID 2282969; active means hit-call score of the fitted dose curve at least 0.9, where 1 is the maximum;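 further: activators raise reporter mRNA above DMSO so AC50 marks induction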)). Conditions: HepG2 Attagene TRANS-FACTORIAL CAR reporter.
In short: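 HepG2 cells transiently transfected with GAL4-UAS reporter units; TRANS format reads activity of exogenous chimeric NR-Gal4 protein. After 24 h dosing, reporter mRNA quantified by RT-PCR, 6-FAM labelling and capillary electrophoresis; gain of signal fitted against DMSO.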

Nuclear receptor subfamily 1 group I member 3 (Homo sapiens), sequence (Q14994 whole entry, looked up, the tested form may be a part): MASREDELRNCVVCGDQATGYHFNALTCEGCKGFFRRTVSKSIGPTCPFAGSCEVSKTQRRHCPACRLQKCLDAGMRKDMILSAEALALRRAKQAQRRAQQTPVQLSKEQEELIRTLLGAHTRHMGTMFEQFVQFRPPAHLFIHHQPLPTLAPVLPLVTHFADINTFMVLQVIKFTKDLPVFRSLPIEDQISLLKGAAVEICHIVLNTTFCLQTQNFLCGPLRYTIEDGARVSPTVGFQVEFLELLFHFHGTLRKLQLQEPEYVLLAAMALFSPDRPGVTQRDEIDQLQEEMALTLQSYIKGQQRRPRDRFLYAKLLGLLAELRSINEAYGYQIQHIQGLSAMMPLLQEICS

Q: O=C(O)c1cc(C(=O)O)cc([N+](=O)[O-])c1 was tested. Which outcome did it give?
A: inactive

Q: With O=C1c2ccccc2C(=O)c2c(O)ccc(O)c21 as the compound, how does the outcome read?
A: inactive

Q: Which outcome does the source give for Cc1ncc([N+](=O)[O-])n1CCO here?
A: inactive

Q: How did the outcome turn out when CC(C)OCCO was run?
A: inactive

Q: How did the outcome turn out when CCCC(=O)c1ccccc1 was run?
A: inactive

Q: Which outcome does the source give for C=CCCCCCCCCCC here?
A: inactive

Q: For O=C(c1ccccc1)C(O)c1ccccc1 (configuration not stated), which outcome is on record?
A: inactive

Each compound was assayed against Steroid hormone receptor ERR1 (Homo sapiens) (UniProt P11474) (assay: ATG_ERRa_TRANS: Attagene TRANS-FACTORIAL HepG2 Assay for human Estrogen-Related Receptor alpha (ERRa) (AID 2282971; active means hit-call score of the fitted dose curve at least 0.9, where 1 is the maximum)). Conditions: HepG2 Attagene TRANS reporter, ERRa transactivation.
In short: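 Transfected HepG2, 24 h dosing, ERRa-Gal4 chimera driving GAL4-UAS reporter. Readout: reporter mRNA via RT-PCR plus capillary electrophoresis (fluorescence). Positive direction vs DMSO control.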

Steroid hormone receptor ERR1 (Homo sapiens), sequence (P11474 whole entry, looked up, the tested form may be a part): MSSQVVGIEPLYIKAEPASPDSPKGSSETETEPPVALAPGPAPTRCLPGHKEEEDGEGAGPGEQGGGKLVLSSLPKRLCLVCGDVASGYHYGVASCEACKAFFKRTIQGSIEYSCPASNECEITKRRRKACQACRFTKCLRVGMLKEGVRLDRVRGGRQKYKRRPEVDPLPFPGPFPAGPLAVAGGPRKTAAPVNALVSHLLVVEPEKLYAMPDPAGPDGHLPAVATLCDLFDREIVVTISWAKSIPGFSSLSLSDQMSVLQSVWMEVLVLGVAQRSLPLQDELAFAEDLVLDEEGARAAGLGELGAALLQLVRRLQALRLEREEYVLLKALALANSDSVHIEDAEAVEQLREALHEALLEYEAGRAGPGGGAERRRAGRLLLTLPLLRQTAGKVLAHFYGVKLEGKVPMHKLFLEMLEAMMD

Q: For Cc1ncc([N+](=O)[O-])n1CCO, which outcome is on record?
A: inactive

Q: How did the outcome turn out when Cc1occc(=O)c1OC(=O)C(C)C was run?
A: inactive

Q: For CCCC(=O)c1ccccc1, which outcome is on record?
A: inactive

Q: Which outcome does the source give for CCCCCCCCC=CCCCCCCCC1=NCCN1CCO here?
A: inactive

Q: Which outcome does the source give for C=Cc1ccncc1 here?
A: inactive

Q: How did the outcome turn out when Clc1cc(Cl)c(-c2c(Cl)c(Cl)cc(Cl)c2Cl)cc1Cl was run?
A: inactive

Q: Which outcome does the source give for COC(=O)C=C(C)CCC=C(C)C here?
A: inactive

Q: For CS(=O)(=O)c1ccc(Cl)cc1, which outcome is on record?
A: inactive

Q: With CCCCCCCCCCCCCC(=O)OCC(O)CO (configuration not stated) as the compound, how does the outcome read?
A: inactive

What follows are compounds tested against X-box-binding protein 1 (Homo sapiens) (UniProt P17861) (assay: ATG_Xbp1_CIS: Attagene CIS-FACTORIAL HepG2 Assay for human X-box Binding Protein 1 (XBP1) (AID 2282972)). Conditions: HepG2 XBP1 cis-element reporter, Attagene multiplex; actives raise or lower the signal.
In short: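 HepG2, transient MRTU transfection (cis-promoter driven), 24 h compound exposure. Total RNA → oligo(dT) RT → PCR → 6-FAM labeling → HpaI cut → CE. Bidirectional fit vs DMSO.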

X-box-binding protein 1 (Homo sapiens), sequence (P17861 whole entry, looked up): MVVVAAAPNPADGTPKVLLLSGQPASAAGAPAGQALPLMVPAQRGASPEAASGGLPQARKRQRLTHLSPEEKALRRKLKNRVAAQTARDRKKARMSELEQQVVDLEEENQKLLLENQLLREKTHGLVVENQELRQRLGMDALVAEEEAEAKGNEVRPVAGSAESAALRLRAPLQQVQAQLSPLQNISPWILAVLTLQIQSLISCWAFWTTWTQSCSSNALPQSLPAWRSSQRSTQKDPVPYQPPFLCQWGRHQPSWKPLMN

Q: How did the outcome turn out when O=C(O)c1cc(C(=O)O)cc([N+](=O)[O-])c1 was run?
A: inactive

Q: O=C1c2ccccc2C(=O)c2c(O)ccc(O)c21 was tested. Which outcome did it give?
A: inactive

Q: For OCC#CCO, which outcome is on record?
A: inactive

Q: How did the outcome turn out when Cc1ncc([N+](=O)[O-])n1CCO was run?
A: inactive

Q: CCC1(c2ccccc2)C(=O)NCNC1=O was tested. Which outcome did it give?
A: inactive

Q: With OC[C@H]1O[C@@H](Oc2ccc(O)cc2)[C@H](O)[C@@H](O)[C@@H]1O as the compound, how does the outcome read?
A: inactive

Q: Which outcome does the source give for COS(=O)(=O)O here?
A: inactive

Q: For Cc1occc(=O)c1OC(=O)C(C)C, which outcome is on record?
A: inactive

Q: For CC(C)NCC(O)COc1ccc(CC(N)=O)cc1 (configuration not stated), which outcome is on record?
A: inactive

Q: For CC(C)OCCO, which outcome is on record?
A: inactive

Q: Which outcome does the source give for CN(C)C(=O)Nc1ccc(Oc2ccc(Cl)cc2)cc1 here?
A: inactive

Q: COc1cc(C(C)C)ccc1C was tested. Which outcome did it give?
A: inactive

Q: Which outcome does the source give for O=C(O)c1cccnc1C(=O)O here?
A: inactive

Q: Which outcome does the source give for CCCC(=O)c1ccccc1 here?
A: inactive

Q: CCCCCCCCC=CCCCCCCCC1=NCCN1CCO was tested. Which outcome did it give?
A: inactive

Q: C=C(C)[C@@H]1CC=C(C)C(=O)C1 was tested. Which outcome did it give?
A: inactive

Q: Which outcome does the source give for CC1(C)O[C@@H]2[C@@H](CO[C@@]3(COS(N)(=O)=O)OC(C)(C)O[C@@H]23)O1 here?
A: inactive

Q: With COc1cc(CCC(C)=O)ccc1O as the compound, how does the outcome read?
A: inactive

Q: CC=Cc1ccc(OC)c(OC)c1 was tested. Which outcome did it give?
A: inactive

Q: With C[Si](C)(C)O[Si](C)(C)C as the compound, how does the outcome read?
A: inactive

Q: How did the AC50 turn out when C=Cc1ccncc1 was run?
A: 26.1 µM (active)

Q: Which AC50 does the source give for CSc1c(Cl)c(Cl)c(Cl)c(Cl)c1Cl here?
A: 136 µM (active)

Q: With Clc1cc(Cl)c(-c2c(Cl)c(Cl)cc(Cl)c2Cl)cc1Cl as the compound, how does the outcome read?
A: inactive

Q: With COC(=O)C=C(C)CCC=C(C)C as the compound, how does the outcome read?
A: inactive

Q: How did the outcome turn out when CCCCCCCCN1CCCC1=O was run?
A: inactive

Q: How did the outcome turn out when CS(=O)(=O)c1ccc(Cl)cc1 was run?
A: inactive

Q: With CC(C)CCOC(=O)c1ccccc1 as the compound, how does the outcome read?
A: inactive

Q: With CCCCCCCCCCCCCC(=O)OCC(O)CO (configuration not stated) as the compound, how does the outcome read?
A: inactive

Q: With CCCCCCCCCCCCS(=O)(=O)Cl as the compound, how does the outcome read?
A: inactive

Q: Which outcome does the source give for CCOc1ccc(NC(=O)CC(C)=O)cc1 here?
A: inactive

Q: For O=CCc1ccccc1, which outcome is on record?
A: inactive
